Screens from PubChem.
An excerpt weighted towards active compounds, which were near 0.92% of everything screened.
UGM FP inh: M. tuberculosis UGM enzyme inhibitors, primary screen, biochemical, fluorescence polarization, single point; UDP-galactopyranose mutase (Mycobacterium tuberculosis (strain ATCC 25618 / H37Rv)), …; purified UGM, fluorescence polarization probe displacement; inhibition, % at 10 µM; 320,000 tested, 0.06% active; AID 504406, 2011; in the data active means inhibition above about 10%, passing the limit was not always enough
Rv3671c protease: Rv3671c serine protease inhibitors, primary screen, biochemical, fluorescence polarization, M. tuberculosis H37Rv; 320,000 tested, 0.048% active; inhibition, % at 5.96 µM; in the data active means inhibition above about 38%;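 further: extracellular domain of Rv3671c used as enzyme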
Target sequence (P9WHR9 whole entry, looked up, the tested form may be a part): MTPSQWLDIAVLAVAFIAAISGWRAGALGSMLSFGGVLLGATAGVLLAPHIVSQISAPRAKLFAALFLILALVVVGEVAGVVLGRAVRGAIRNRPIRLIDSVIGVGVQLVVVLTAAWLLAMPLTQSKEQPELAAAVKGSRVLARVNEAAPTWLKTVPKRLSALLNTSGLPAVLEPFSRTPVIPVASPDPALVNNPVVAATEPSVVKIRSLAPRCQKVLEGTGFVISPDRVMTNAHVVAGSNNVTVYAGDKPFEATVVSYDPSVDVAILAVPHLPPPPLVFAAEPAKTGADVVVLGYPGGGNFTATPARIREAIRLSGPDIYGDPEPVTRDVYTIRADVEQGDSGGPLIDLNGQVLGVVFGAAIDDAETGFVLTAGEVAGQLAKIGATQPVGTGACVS
FadD28 FP inh: inhibitors of FadD28 bisubstrate probe binding, primary screen, biochemical, fluorescence polarization, single point | Mycobacterium tuberculosis FadD28 fatty-acid-AMP ligase | 360,000 tested, 0.22% active | inhibition, % at 12.5 µM | AID 588549, 2011; in the data active means inhibition above about 8.5%, passing the limit was not always enough
Mtb hypoxia inh: PubChem AID 1159583; fluorescence inhibition, % (test concentration not listed); M. tuberculosis hypoxia-regulated fluorescent reporter, fluorescence; 300,000 tested, 0.1% active; in the data active means fluorescence inhibition mostly above about 23%, no sharp cut-off; inactive means mostly below about 17%
RecA splice inh: Mtb RecA intein splicing inhibitors, primary screen, biochemical, fluorescence, HTS; Protein RecA (Mycobacterium tuberculosis (strain ATCC 25618 / H37Rv)), P9WHJ3; AID 2221, 2009; cell-free RecA intein splicing; 290,000 tested, 0.75% active; inhibition, % (no concentration beside the values); in the data active means inhibition above about 30%
GFP chromophore: counter-screen: blocks GFP chromophore formation, dose response, counter-screen, biochemical, fluorescence, homogeneous | shares compounds with RecA splice inh | cell-free GFP chromophore formation | EC50, µM | 2,100 tested, 83% active | AID 434968, 2010; call rule not given here
Numbers stand for hits; . = inactive; / = no result shown.

SMILES	UGM FP inh	Rv3671c protease	FadD28 FP inh	Mtb hypoxia inh	RecA splice inh	GFP chromophore
CC(CC1CC(COCCC(C)C)OC1=O)=NNC(N)=S (stereo not given)	/	/	/	.	/	/
O=S1(=O)C2CC3C=C[C@@]2(CN1Cc1cccc(F)c1)O3 (stereo not given in full)	/	/	/	.	/	/
Clc1cccc(NN=Cc2ccc(N3CCOCC3)cc2)c1	/	/	/	.	/	/
Cc1ccc(-n2nc(C)c3c2OC(N)=C(C#N)C3c2ccc(C)o2)cc1 (stereo not given)	.	.	.	.	79.8	16.6
C[C@]12CCC(=O)C=C1CCC1C2C(O)C[C@@]2(C)C1CC[C@]2(O)C(=O)CO (stereo not given in full)	/	/	/	.	/	/
CC1=NN(c2ccc(C)cc2)C(=O)/C1=C\C=C\c1ccccc1	.	.	.	.	.	/
O=c1[nH]c(/C=C/c2cccnc2)c([N+](=O)[O-])c(=O)[nH]1	.	.	.	.	41	.
CCOC(=O)C1=C(C)N(c2ccc(OC)cc2)C(=O)/C1=C\c1ccc(O)c(OCC)c1	.	.	.	/	.	/
CCN1CCN(CC(=O)n2c3c(c4ccccc42)CC(C)CC3)CC1 (stereo not given)	.	.	.	/	.	/
CCOc1ccc(N2C(=O)/C(=C\c3ccc(O)c(OC)c3)S(=O)(=O)C2c2cccc([N+](=O)[O-])c2)cc1 (stereo not given)	.	.	.	.	88.2	2.45
Cc1c(/C=N/Nc2nc3ccccc3[nH]2)c2ccccc2n1C	.	.	.	/	39	12
CSc1nc(-c2ccccc2)nn1C(=O)c1ccc(Cl)cc1	.	.	.	/	57	.
CC(=O)n1cc(CO)c2ccccc21	.	.	.	/	/	/
O=[N+]([O-])c1cc(S(=O)(=O)C(F)(F)F)ccc1Sc1nc2ccccc2[nH]1	.	.	.	/	82	1.5
O=c1cc(C2CCNCC2)[nH][nH]1	.	.	.	/	86.6	5.39
Cc1nn(-c2ccccc2)c2c1C(c1ccc(Br)s1)C(C#N)=C(N)O2 (stereo not given)	/	/	.	.	/	/
COc1cc(NC(C)CCCN)c2ncccc2c1 (stereo not given)	.	.	.	/	90.2	13.2
O=c1c2ccccc2nc(-c2ccccc2)n1-c1ccccc1O	.	.	.	.	.	/
COc1ccc(-c2csc(CCN3N=C(C)CC3=O)n2)cc1	.	.	.	.	85.8	4.77
C=CCOC(=O)C1=C(C)OC(N)=C(C#N)C1c1ccco1 (stereo not given)	.	.	.	.	.	/
OC(CNCc1cccs1)c1ccccc1 (stereo not given)	.	.	.	.	.	/
O=C(C(=C1N(Cc2ccc(Cl)nc2)CCN1Cc1ccc(Cl)nc1)[N+](=O)[O-])C(Cl)Cl	.	.	.	.	76.3	6.48
NC(CC(=O)Nc1ccc(F)cc1)=NO	/	/	/	.	/	/
CC(=NNC(=O)c1ccc(C)nc1)c1ccc2c(c1)CCCC2	/	/	/	.	/	/
CC12CCC(CC1=NNC(=O)COc1ccccc1Cl)C2(C)C (stereo not given)	/	/	/	.	/	/
SMILES	UGM FP inh	Rv3671c protease	FadD28 FP inh	Mtb hypoxia inh	RecA splice inh	GFP chromophore
Cc1c(C(c2cccc(O)c2)c2c(C)n(C)n(-c3ccccc3)c2=O)c(=O)n(-c2ccccc2)n1C	.	.	.	.	.	/
CN1N=C(C(C)(C)C)CC1=O	.	.	/	/	36	19
Cc1csc(NC(=O)c2nc3nccc(C)n3n2)n1	.	.	.	.	.	/
CN1CCN(C2=C(Cl)C(=O)N(c3ccc(Cl)cc3)C2=O)CC1	.	.	.	.	33	0.16
CCCCCCc1ccc(N2CC(C)C(CC(=O)NCc3ccccc3)C2=O)cc1 (stereo not given)	/	/	/	.	/	/
N#CC1=C(N)C(C#N)(C#N)C(c2cccnc2)C2CC(c3ccccc3)CC=C12 (stereo not given)	.	.	.	/	.	/
CC(=NO)C(=O)NCCN1CCCCC1	/	/	/	.	/	/
O=C1C(Cl)=C(N2CCCCCC2)C(=O)N1c1ccc(Br)cc1	.	.	.	.	.	/
COc1cc(C=C2C(=O)c3ccccc3C2=O)ccc1O	.	.	.	.	46	.
Cc1ccc(NC2=C(NC(=O)c3ccccc3)C(=O)c3ccccc3C2=O)cc1Cl	.	.	.	.	70	6.4
COc1cc(NC2CCCCC2O)c2nc(-c3ccc(Cl)cc3)ccc2c1 (stereo not given)	.	.	.	.	51	0.18
Cc1cccc(CN2CCN(C(=O)Cc3ccccc3)CC2)c1	.	.	.	.	.	/
O=C(CCl)N1N=C(c2cccs2)CC1c1ccco1 (stereo not given)	.	.	.	.	63	31
CC1=NNC(=O)C1C(c1ccccc1)C1C(=O)NN=C1C (stereo not given)	.	.	/	/	98.3	0.406
CCO/C=C1/C(=O)N(Cc2ccccc2)C(=O)c2ccccc21	.	.	.	.	36.3	.
CC(=O)NC(=O)Nc1sc(=S)n(C)c1C	.	.	.	/	.	/
CC(C)(C)c1cc[n+](C2=C([O-])c3ccccc3C(=O)/C2=N\S(=O)(=O)c2ccccc2)cc1	.	.	.	.	50	16
CCCc1c(C(=O)NNc2cccc(Cl)c2)cnn1-c1ccccc1	.	.	.	.	32	.
O=C(CO)N/N=C/c1cccc(Cl)c1Cl	/	.	.	/	.	/
CN1CCN(c2ccc([N+](=O)[O-])c3no[n+]([O-])c23)CC1	.	.	.	.	86.0	.
C=CCn1c2ccccc2c(=O)c2cc(C#CCC(C)O)ccc21 (stereo not given)	/	/	/	.	/	/
COc1ccc2[nH]c(CN3CCC(CO)(CCOc4ccccc4)CC3)c(C)c2c1	.	.	.	.	40	.
Cn1cccc1CC(=O)N/N=C/C(Cl)=C/c1ccccc1	.	.	.	/	.	/
COC(=O)C1=C(c2ccccc2)CC2CCC1N2C(=O)NC1CCCCC1 (stereo not given)	/	/	/	.	/	/
COc1ccc(C(N)=NOC(=O)c2ccc(C)c([N+](=O)[O-])c2)cc1OC	/	/	/	.	/	/
COc1ccccc1-c1cc(C(F)(F)F)nc(S(=O)(=O)CCCC(=O)N2CCCCC2C)n1 (stereo not given)	.	.	.	/	56.2	7.21
CC(=O)n1cc(N(C(=O)CCl)c2ccc([N+](=O)[O-])cc2)c2ccccc21	.	.	.	.	90.3	2.28
COc1ccc(C2CC=C(C(=O)O)C(c3cccc(Cl)c3)N2S(=O)(=O)c2ccccc2C)cc1 (stereo not given)	/	/	/	.	/	/
Cc1ccc(N2C(=O)C(Cl)=C(N3CCN(C)CC3)C2=O)c(C)c1	.	.	.	.	81	6.4
COc1ccccc1C=NNC(=O)c1nnn(-c2nonc2N)c1-c1cccs1	/	/	/	.	/	/
